From publication PMC7862700, “An all-to-all approach to the identification of sequence-specific readers for epigenetic DNA modifications on cytosine” come the findings set out here.

Common to all, as to test: DAPPL (digital affinity profiling via proximity ligation, sequencing); 10 mM Tris-HCl pH 7.5, 50 mM NaCl, 1 mM DTT, 4% glycerol, room temperature, 30 min; GST-TFs on glutathione beads, 16-mer random dsDNA library, 0.1% formaldehyde crosslink after washing; high values mean tight binding
For one experiment, the target named is T1, FEV (Homo sapiens, UniProt Q99581 1-238).
T1 sequence: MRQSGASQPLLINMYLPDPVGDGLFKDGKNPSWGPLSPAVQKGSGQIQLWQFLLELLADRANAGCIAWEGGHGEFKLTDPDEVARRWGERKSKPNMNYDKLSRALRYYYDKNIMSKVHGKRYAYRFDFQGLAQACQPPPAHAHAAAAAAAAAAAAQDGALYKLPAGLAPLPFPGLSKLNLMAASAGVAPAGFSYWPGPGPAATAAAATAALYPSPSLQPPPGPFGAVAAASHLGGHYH
As to conditions: protein: recombinant; tags: N-terminal GST; dsDNA, one strand shown. In short, it runs like this:
(§1)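 In yeast, human transcription factors were expressed with a GST fusion, then pulled down on glutathione beads and given DNA barcodes. Pooled with a tag-only sample, they were exposed to 200 nmole of a 16-mer random double-stranded DNA library (Tris/NaCl/DTT/glycerol buffer, room temperature, 30 min), washed, crosslinked with 0.1% formaldehyde, proximity-ligated using BsaI/T4 ligase for 1 h at 37 °C, PCR-amplified and read on an Illumina NextSeq500. Each hexamer's frequency of reads for a factor, divided by the matching frequency for the tag-only sample, gives the binding signal.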

Another experiment addresses ETV5 (Homo sapiens, UniProt P41161 1-510). The settings on record: protein: recombinant; tags: N-terminal GST; dsDNA, one strand shown. In short, it runs like this: as §1
The target of a further experiment is HSF1 (Homo sapiens, UniProt Q00613 1-529). As to conditions: protein: recombinant; tags: N-terminal GST; chain copies: 3; dsDNA, one strand shown. In short, it runs like this:
as §1

Another experiment deals with T2, SPIC (Homo sapiens, UniProt Q8N5J4 1-248).
T2 sequence: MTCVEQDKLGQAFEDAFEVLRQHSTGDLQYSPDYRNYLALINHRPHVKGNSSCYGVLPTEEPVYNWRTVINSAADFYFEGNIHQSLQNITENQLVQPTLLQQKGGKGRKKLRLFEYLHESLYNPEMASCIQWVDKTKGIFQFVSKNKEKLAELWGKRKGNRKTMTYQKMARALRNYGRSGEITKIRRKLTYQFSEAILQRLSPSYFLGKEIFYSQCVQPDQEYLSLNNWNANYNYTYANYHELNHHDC
As to conditions: protein: recombinant; tags: N-terminal GST; dsDNA, one strand shown. In short, it runs like this:
as §1

In another experiment the target is ELF4 (Homo sapiens, UniProt Q99607 1-663). The settings on record: protein: recombinant; tags: N-terminal GST; dsDNA, one strand shown. In outline:
as §1

Another experiment has as its target T3, ELK4 (Homo sapiens, UniProt P28324-2 1-405).
T3 sequence: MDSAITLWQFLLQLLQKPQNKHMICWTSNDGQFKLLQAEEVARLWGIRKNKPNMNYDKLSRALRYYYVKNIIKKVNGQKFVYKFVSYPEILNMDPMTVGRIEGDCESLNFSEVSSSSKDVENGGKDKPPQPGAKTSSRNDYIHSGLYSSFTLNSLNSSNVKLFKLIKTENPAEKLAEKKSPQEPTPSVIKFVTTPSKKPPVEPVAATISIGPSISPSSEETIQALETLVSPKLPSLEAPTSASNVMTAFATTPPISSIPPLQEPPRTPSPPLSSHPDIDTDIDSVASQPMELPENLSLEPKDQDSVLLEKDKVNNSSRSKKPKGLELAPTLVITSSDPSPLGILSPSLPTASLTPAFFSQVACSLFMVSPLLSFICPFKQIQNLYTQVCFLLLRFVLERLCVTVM
As to conditions: protein: recombinant; tags: N-terminal GST; dsDNA, one strand shown. In outline:
as §1

In the next experiment the target is T4, ETV2 (Homo sapiens, UniProt O00321 1-342).
T4 sequence: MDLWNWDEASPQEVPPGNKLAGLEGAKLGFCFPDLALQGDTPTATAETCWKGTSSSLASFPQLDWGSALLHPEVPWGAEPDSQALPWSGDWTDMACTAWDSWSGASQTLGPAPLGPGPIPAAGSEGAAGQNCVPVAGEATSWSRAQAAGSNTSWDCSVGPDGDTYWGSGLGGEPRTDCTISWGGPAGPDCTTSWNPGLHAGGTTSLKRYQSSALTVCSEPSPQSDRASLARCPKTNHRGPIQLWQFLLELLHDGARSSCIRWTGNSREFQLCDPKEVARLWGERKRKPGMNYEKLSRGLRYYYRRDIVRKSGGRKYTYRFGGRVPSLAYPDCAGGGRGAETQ
The settings on record: protein: recombinant; tags: N-terminal GST; dsDNA, one strand shown. In outline:
as §1

The target in a further experiment is T5, ELF3 (Homo sapiens, UniProt P78545 1-371).
T5 sequence: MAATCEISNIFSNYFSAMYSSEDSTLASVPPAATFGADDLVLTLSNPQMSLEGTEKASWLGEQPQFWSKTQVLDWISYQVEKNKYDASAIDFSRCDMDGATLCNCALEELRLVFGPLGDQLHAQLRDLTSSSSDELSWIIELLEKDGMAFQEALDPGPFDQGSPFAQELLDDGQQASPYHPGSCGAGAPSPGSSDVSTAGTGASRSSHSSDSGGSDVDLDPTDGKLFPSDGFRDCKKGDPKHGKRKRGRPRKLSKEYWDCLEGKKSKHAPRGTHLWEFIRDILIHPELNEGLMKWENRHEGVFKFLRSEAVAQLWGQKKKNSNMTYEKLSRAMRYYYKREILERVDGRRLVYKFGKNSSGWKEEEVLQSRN
As to conditions: protein: recombinant; tags: N-terminal GST; dsDNA, one strand shown. In short, it runs like this: as §1

The target of another experiment is CRX (Homo sapiens, UniProt O43186 1-299). The settings on record: protein: recombinant; tags: N-terminal GST; dsDNA, one strand shown. In short, it runs like this: as §1
The next experiment concerns the target ETV1 (Homo sapiens, UniProt P50549 1-477). As to conditions: protein: recombinant; tags: N-terminal GST; dsDNA, one strand shown. In outline: as §1
The target in the next experiment is T6, ERF (Homo sapiens, UniProt P50548 1-548).
T6 sequence: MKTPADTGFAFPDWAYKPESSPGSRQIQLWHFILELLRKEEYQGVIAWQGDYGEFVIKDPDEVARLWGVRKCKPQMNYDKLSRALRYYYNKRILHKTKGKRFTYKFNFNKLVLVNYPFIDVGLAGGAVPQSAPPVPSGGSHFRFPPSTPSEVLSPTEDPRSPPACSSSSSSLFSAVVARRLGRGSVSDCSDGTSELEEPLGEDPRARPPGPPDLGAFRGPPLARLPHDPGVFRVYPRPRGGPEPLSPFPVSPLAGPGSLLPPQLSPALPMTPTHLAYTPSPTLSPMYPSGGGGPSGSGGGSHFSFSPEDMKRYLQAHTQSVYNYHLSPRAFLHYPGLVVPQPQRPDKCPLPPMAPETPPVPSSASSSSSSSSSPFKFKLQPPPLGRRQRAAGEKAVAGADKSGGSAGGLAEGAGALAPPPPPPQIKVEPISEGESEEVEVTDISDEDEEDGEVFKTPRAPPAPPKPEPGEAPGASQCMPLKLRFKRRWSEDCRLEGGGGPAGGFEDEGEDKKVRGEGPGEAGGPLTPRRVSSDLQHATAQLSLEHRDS
The settings on record: protein: recombinant; tags: N-terminal GST; dsDNA, one strand shown. In outline: as §1

The next experiment deals with T7, ETV3L (Homo sapiens, UniProt Q6ZN32 1-361).
T7 sequence: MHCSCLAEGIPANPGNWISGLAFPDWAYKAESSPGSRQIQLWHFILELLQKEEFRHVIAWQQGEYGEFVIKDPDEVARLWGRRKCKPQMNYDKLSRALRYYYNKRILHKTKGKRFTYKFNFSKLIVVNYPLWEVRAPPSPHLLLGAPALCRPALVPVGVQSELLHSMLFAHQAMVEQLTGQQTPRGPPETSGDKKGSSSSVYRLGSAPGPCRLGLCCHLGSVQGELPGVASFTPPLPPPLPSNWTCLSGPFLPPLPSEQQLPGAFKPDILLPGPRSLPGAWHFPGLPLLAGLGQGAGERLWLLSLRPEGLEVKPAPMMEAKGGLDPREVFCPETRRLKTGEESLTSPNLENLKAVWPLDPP
As to conditions: protein: recombinant; tags: N-terminal GST; dsDNA, one strand shown. In outline:
as §1

Another experiment has as its target T8, ETS2 (Homo sapiens, UniProt P15036 1-469).
T8 sequence: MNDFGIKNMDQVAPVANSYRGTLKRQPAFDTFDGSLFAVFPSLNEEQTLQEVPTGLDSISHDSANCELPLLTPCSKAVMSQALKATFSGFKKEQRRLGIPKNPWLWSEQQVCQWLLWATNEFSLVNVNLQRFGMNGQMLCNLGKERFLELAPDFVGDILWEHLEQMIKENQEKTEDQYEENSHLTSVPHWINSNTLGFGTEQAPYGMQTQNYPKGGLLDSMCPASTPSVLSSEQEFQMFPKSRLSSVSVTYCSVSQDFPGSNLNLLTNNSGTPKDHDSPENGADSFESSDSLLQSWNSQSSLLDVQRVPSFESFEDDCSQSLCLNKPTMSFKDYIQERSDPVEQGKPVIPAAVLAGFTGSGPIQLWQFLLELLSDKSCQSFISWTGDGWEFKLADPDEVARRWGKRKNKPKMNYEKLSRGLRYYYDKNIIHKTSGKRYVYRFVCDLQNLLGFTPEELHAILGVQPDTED
The settings on record: protein: recombinant; tags: N-terminal GST; dsDNA, one strand shown. In outline:
as §1

The target of the next experiment is T9, SPDEF (Homo sapiens, UniProt O95238 1-335).
T9 sequence: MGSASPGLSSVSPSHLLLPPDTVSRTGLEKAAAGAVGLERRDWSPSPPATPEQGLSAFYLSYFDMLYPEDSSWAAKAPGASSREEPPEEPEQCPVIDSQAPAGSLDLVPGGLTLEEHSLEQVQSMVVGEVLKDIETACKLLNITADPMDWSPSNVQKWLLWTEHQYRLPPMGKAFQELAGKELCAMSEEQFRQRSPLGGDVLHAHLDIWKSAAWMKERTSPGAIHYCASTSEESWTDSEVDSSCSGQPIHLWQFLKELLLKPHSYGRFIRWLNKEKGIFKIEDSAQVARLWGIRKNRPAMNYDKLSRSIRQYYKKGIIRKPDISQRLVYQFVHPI
The settings on record: protein: recombinant; tags: N-terminal GST; dsDNA, one strand shown. In outline:
as §1

The target of another experiment is T10, ETV7 (Homo sapiens, UniProt Q9Y603 1-341).
T10 sequence: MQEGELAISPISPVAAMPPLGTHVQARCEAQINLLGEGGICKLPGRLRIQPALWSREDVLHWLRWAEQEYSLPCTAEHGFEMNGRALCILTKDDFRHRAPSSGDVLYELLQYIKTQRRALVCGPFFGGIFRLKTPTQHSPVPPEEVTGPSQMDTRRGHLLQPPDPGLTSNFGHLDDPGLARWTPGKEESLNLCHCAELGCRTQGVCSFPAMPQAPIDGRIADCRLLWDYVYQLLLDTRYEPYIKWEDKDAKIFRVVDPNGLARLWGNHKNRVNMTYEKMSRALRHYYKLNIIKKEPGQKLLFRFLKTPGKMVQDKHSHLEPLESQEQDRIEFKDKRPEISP
The settings on record: protein: recombinant; tags: N-terminal GST; dsDNA, one strand shown. In outline:
as §1

A further experiment addresses T11, ELF5 (Homo sapiens, UniProt Q9UKW6-2 1-255).
T11 sequence: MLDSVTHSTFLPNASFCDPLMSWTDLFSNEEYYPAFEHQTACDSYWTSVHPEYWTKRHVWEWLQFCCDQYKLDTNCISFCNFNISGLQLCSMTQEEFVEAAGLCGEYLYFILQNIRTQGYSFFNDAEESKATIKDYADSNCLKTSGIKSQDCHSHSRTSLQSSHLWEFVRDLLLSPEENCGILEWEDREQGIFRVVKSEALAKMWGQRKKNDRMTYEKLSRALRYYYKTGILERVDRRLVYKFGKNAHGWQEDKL
The settings on record: protein: recombinant; tags: N-terminal GST; dsDNA, one strand shown. In short, it runs like this:
as §1

In another experiment the target is T12, ETV3 (Homo sapiens, UniProt P41162-2 1-143).
T12 sequence: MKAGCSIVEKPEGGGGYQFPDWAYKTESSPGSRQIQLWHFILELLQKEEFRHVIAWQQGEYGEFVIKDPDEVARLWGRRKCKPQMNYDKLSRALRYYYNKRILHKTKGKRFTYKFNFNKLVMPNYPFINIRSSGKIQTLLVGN
The settings on record: protein: recombinant; tags: N-terminal GST; dsDNA, one strand shown. In short, it runs like this:
as §1

The next experiment deals with ETV6 (Homo sapiens, UniProt P41212 1-452). As to conditions: protein: recombinant; tags: N-terminal GST; dsDNA, one strand shown. In short, it runs like this: as §1
Chain of ETV6 (P41212 whole entry): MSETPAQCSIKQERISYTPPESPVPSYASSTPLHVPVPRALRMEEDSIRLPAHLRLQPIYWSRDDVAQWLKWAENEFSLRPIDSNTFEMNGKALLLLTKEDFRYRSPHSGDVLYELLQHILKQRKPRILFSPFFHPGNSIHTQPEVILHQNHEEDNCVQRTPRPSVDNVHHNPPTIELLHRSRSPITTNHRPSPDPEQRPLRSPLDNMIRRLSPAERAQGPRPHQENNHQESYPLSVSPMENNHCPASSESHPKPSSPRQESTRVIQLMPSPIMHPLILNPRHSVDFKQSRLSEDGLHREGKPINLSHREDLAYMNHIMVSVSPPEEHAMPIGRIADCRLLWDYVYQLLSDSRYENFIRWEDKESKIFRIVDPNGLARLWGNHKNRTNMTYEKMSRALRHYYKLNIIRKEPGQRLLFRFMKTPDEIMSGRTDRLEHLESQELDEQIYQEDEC

Chain of ETV5 (P41161 whole entry): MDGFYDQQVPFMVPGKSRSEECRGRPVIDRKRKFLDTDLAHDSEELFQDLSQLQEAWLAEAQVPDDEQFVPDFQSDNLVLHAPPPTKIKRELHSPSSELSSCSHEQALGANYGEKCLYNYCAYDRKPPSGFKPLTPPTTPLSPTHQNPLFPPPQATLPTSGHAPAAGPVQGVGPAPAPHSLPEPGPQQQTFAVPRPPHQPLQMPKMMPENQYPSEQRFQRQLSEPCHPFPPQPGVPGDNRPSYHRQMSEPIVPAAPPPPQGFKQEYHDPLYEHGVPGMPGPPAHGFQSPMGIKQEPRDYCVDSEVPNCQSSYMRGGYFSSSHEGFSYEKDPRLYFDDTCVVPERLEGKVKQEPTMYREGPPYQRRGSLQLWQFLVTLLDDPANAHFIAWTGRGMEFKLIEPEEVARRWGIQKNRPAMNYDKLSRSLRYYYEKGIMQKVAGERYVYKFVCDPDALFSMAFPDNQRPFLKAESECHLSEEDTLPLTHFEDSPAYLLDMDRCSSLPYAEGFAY
Chain of CRX (O43186 whole entry): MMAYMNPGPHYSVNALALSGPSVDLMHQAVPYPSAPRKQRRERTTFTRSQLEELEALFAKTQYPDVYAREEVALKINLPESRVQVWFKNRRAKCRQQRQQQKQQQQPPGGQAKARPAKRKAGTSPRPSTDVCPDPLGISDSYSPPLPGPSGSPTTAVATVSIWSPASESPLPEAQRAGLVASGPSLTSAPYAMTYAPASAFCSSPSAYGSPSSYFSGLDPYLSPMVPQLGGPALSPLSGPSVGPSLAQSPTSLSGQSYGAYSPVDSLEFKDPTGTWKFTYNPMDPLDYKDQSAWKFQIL
Chain of HSF1 (Q00613 whole entry): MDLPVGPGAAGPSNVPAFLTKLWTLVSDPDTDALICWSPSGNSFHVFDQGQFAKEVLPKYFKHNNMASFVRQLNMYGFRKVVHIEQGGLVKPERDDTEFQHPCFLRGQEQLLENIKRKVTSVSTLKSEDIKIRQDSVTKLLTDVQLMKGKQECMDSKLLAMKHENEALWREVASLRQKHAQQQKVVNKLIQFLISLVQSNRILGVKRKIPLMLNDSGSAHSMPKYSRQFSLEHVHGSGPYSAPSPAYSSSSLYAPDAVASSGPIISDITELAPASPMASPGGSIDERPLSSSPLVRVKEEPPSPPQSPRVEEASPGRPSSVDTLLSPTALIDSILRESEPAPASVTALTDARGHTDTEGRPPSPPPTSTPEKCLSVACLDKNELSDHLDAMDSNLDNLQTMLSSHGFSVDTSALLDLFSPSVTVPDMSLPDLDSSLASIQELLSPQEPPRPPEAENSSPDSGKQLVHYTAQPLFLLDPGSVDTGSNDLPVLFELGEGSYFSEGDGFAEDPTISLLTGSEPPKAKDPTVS
Chain of ELF4 (Q99607 whole entry): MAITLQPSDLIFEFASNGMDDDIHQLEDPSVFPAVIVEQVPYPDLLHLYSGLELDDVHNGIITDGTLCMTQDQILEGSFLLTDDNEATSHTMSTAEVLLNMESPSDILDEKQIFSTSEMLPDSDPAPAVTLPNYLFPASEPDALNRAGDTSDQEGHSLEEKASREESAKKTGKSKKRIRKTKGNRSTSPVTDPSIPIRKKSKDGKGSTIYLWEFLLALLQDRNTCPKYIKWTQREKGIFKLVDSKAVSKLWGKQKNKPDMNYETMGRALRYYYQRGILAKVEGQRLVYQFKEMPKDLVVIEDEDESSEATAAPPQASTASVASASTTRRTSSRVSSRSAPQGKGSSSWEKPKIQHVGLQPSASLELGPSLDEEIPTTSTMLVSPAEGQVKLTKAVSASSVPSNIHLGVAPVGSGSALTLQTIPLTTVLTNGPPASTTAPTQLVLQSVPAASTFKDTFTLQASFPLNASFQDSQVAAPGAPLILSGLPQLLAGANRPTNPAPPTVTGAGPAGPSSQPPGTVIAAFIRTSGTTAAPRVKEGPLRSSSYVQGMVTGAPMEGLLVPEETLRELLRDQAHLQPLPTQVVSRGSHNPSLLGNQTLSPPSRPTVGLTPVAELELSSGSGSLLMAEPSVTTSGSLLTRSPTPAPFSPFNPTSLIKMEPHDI
Chain of ETV1 (P50549 whole entry): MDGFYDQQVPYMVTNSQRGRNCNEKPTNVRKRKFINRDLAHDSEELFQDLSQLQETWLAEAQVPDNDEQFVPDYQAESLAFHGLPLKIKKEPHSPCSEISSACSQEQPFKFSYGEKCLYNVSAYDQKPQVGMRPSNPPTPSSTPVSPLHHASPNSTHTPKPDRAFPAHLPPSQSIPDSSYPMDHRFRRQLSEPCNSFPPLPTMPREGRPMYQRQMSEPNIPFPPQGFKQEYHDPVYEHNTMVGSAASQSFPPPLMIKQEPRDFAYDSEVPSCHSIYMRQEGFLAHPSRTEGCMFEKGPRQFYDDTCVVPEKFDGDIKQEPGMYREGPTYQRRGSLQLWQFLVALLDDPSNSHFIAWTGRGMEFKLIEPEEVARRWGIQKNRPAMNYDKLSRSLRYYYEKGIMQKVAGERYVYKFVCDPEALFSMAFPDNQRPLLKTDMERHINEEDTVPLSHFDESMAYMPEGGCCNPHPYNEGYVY

As for AAGAAA, the binding signal in the experiment with FEV is 1.15 fold enrichment (6-mer frequency, TF over GST control); with ETV5 it was 1.19 fold enrichment (6-mer frequency, TF over GST control); with HSF1, 1.75 fold enrichment (6-mer frequency, TF over GST control); with SPIC it was 1.19 fold enrichment (6-mer frequency, TF over GST control); with ELF4, 1.19 fold enrichment (6-mer frequency, TF over GST control); in the experiment with ELK4, 1.18 fold enrichment (6-mer frequency, TF over GST control). Moreover, the binding signal was 1.18 fold enrichment (6-mer frequency, TF over GST control) in the experiment with ETV2; 1.23 fold enrichment (6-mer frequency, TF over GST control) in the experiment with ELF3; 1.29 fold enrichment (6-mer frequency, TF over GST control) with CRX; 1.2 fold enrichment (6-mer frequency, TF over GST control) with ETV1; 1.24 fold enrichment (6-mer frequency, TF over GST control) with ERF; 1.26 fold enrichment (6-mer frequency, TF over GST control) with ETV3L. For the same sequence, the binding signal with ETS2 is 1.24 fold enrichment (6-mer frequency, TF over GST control); with SPDEF, 1.09 fold enrichment (6-mer frequency, TF over GST control); with ETV7, 1.26 fold enrichment (6-mer frequency, TF over GST control); in the experiment with ELF5, 1.2 fold enrichment (6-mer frequency, TF over GST control); with ETV3 it was 1.16 fold enrichment (6-mer frequency, TF over GST control); in the experiment with ETV6, 1.22 fold enrichment (6-mer frequency, TF over GST control).
